# From PubChem BioAssay AID652104 (National Center for Advancing Translational Sciences (NCATS), 2013)
# In all, about 410,000 compounds went through this assay and about 7,200 (1.8%) were called active. Roughly 7% stayed inconclusive and do not appear here. The list comes from a sample in which actives are over-represented; it also holds similar structures and randomly drawn compounds. Values without a mark were called inactive. Calls follow the shape of the dose curve; as a rule, active = well fitted activation curve with a large enough effect; inconclusive = small, poorly fitted or top-dose-only effect, or another doubt; inactive = no such curve, though single readings can be large or run the other way.
# Assay: qHTS of TDP-43 Inhibitors; also: nearly all actives have a fitted effect of over 50% in size; as to growth rescue (activation): % of control where 0% means no effect
# Conditions: TDP-43 expressing yeast growth rescue, BacTiter-Glo, 24 h; series mostly up to 46.1 µM; growth rescue (activation): at the top concentration
# In short: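 Yeast cells expressing TDP-43 under galactose induction are exposed to compounds for 24 hr at 30 deg C. BacTiter-Glo luminescence measures growth, so protective compounds score as activators.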
# Potency is read from the fitted curve at half-maximal effect.
SMILES,growth rescue (activation),Potency
Cc1ccc(NC(=O)CSc2nc3c(c(=O)[nH]2)CN(Cc2ccc4c(c2)OCO4)CC3)cc1C,-5.01%,
Cc1ccc(CCNC(=O)C2CCN(c3nnc(-n4cccc4CNc4ccc(C)cc4)s3)CC2)cc1,19.8%,
COc1ccccc1C1=CC(=O)C[C@H](c2ccc(F)cc2)C1,,15.8 µM (active)
Cn1nc(-c2ccccc2)c(-c2ccccc2)c(C(=O)Nc2ccc(S(N)(=O)=O)cc2)c1=O,7.79%,
O=C(CCn1c(=O)c2sccc2n(Cc2ccc(F)cc2)c1=O)NCc1ccc2c(c1)OCO2,13.5%,
O=C(O)c1c(CNCc2cccc(F)c2)c2ccccc2n1Cc1ccccc1,24.3%,
COc1ccc(OC)c(CCNC(=O)c2nn(C)c3c2CS(=O)(=O)c2ccccc2-3)c1,17.4%,
Cc1ccc(Cl)cc1NC(=O)Cc1ccc(-n2c(C)nc3cccnc32)cc1,-9.49%,
COc1ccc(NC(=O)c2cc3cc(C)ccc3n2C)cc1,2.24% [at 9.22 µM],
Cc1ccc(-n2c(SCC(=O)Nc3cccc(F)c3)nc3c(oc4ccccc43)c2=O)cc1C,6.78%,
CCCc1nc2c3ccccc3ccn2c1Cc1ccccc1C(F)(F)F,-67.8%,
CCCCN(C(=O)CSCC(=O)Nc1ccc(OC)cc1)c1c(N)n(CCC)c(=O)[nH]c1=O,13.8%,
CC(=O)Nc1cc(C(=O)NCc2ccc(F)cc2Cl)ccc1Sc1ccc(Cl)cc1,,11.2 µM (active)
O=C(CO/N=C/c1ccccc1OC(F)F)NC1CCCC1,26.6% [at 9.22 µM],
COc1cc(NC(=O)c2cc(-c3ccc(F)cc3OC(C)C)n[nH]2)cc(OC)c1OC,,28.2 µM (active)
Cc1nc2sc(C(=O)c3ccccc3)c(N)c2c2c1CCCC2,,22.4 µM (active)
Cc1ccc(-c2ccc(CN3C(C(C)C)C(=O)N(Cc4cn(CCC5OCCO5)nn4)CCS3(=O)=O)cc2)cc1 (stereo not drawn),,31.6 µM (active)
CCOC(=O)C1CCCN(CC(=O)Nc2cc(C)c3c(=O)oc4ccccc4c3n2)C1 (stereo not drawn),12.8%,
Cc1cccc(OCC(=O)N(Cc2ccc(C(C)C)cc2)Cc2ccco2)c1C,-2.83%,
CN(Cc1ccccc1)S(=O)(=O)c1ccc(F)c(C(=O)Nc2cccc(Cl)c2Cl)c1,-4.13%,
O=C(CSc1nc(-c2cccc(F)c2)[nH]c1-c1ccccc1)Nc1ccc2c(c1)OCO2,,20 µM (active)
CCOC(=O)c1ccc(NC(=O)CSc2nc3c([nH]c4ccccc43)c(=O)n2C)cc1,14.3%,
COc1cc(OC)cc(-c2nc3nc(C)c(CCC(=O)Nc4ccccc4)c(C)n3n2)c1,1.76%,
COc1ccc(NS(=O)(=O)c2cc3c4c(c2)CC(=O)N4CCC3)cc1Cl,5.28%,
Brc1cccc(-c2nnn3c2nc(NC2CCCCC2)c2ccccc23)c1,9.58%,

SMILES,growth rescue (activation),Potency
Cc1ccc(NC(=O)CSc2nc3c([nH]c4ccccc43)c(=O)n2-c2ccccc2)c(C)c1,5.4%,
COc1ccc2[nH]c3c(C)c4cc[n+](C)cc4c(C)c3c2c1,0%,
CCOC(=O)c1cc2c(=O)n3ccccc3nc2n(CC2CCCO2)c1=NC(=O)c1ccccc1Br (stereo not drawn),20.8%,
Cc1c(Cl)cccc1NC(=S)N(Cc1ccccc1)Cc1cccnc1,-6.19%,
CCCCn1c(=S)[nH]c2ncccc2c1=O,23.4%,
COc1ccc(OC)c(NC(=O)CSC2=Nc3ccccc3C3=NC(CC(=O)NCCc4ccccc4)C(=O)N23)c1 (stereo not drawn),0%,
Cc1ccc(NC(=O)CSc2nnc3[nH]c(=O)cc(C)n23)cc1Cl,21.8%,
CC(=O)c1ccc(S(=O)(=O)NCCC(=O)N2CCN(c3ccccn3)CC2)cc1,13.3%,
CCOC(=O)Cc1csc(SCc2cc(=O)oc3cc(O)ccc23)n1,11%,
Cc1ccc(CCNC(=O)c2ccc(CS(=O)(=O)Cc3cccc(C)c3)o2)cc1,12.7%,
Cc1ccc(CNC(=O)CCC(=O)N2CC(C)Sc3ccccc32)cc1 (stereo not drawn),21.1%,
CCOC(=O)c1c(C)oc2ccc(N(C(=O)c3ccncc3)S(=O)(=O)c3ccc(CC)cc3)cc12,19.9%,
Cc1ccc(NC(=O)Cn2nnc3sc4c(c3c2=O)CCC(C)C4)cc1 (stereo not drawn),0%,
COc1ccc(-c2noc(CSc3nnc(-c4ccccc4)n3-c3ccc(F)cc3)n2)c(OC)c1,14.2%,
CCCc1cc(=O)n2[nH]c(NCc3ccc(CC)cc3)nc2n1,7.91%,
O=C(Nc1cccc(F)c1)[C@@H]1CCCN1,4.62%,
Cc1ccc(CN2CCC(CNC(=O)c3cnn(-c4ccc(C)cc4)c3C3CCN(C(=O)OC(C)(C)C)CC3)CC2)cc1,,inactive
CCOC(=O)C1CCN(c2ncnc3c2c(-c2ccccc2)cn3-c2ccc(C)cc2)CC1,-8.43%,
CC(C)(C)OC(=O)N1CCC(c2c(C(=O)N3CCN(c4cccc(Cl)c4)CC3)cnn2-c2cccc(Cl)c2)CC1,28.5%,
COc1ccc(OC)c(-n2nnc3c(sc4nc(C)c(Br)c(C)c43)c2=O)c1,14.9%,
CCNC(=O)N1CCN(S(=O)(=O)c2ccc3c(c2)OCCCO3)CC1,17.1%,
Brc1ccc2c(c1)NC(c1cccnc1)=NC(c1ccccc1)=N2,,35.5 µM (active)
COc1cccc(CNC(=O)c2ccc3c(Cl)c4c(nc3c2)CCCC4)c1,,15.8 µM (active)
CCOc1ccccc1C(=O)NC1(C(F)(F)F)C(=O)Nc2c1c(=O)[nH]c(=O)n2-c1ccc(F)cc1 (stereo not drawn),1.7%,
Cc1nc(NC(=O)c2ccc3c(c2)OCCO3)ccc1Br,,12.6 µM (active)

SMILES,growth rescue (activation),Potency
CC(=O)Oc1ccc(-c2cccc(C(=O)N3CCCCC3)c2)cc1,-16% [at 1.82 µM],
CCCCC12CN3CC(C)(CN(C1)C3c1ccc(O)c(OC)c1)C2=O (stereo not drawn),9.06%,
CCOC(=O)c1ccc(NC(=O)CCS(=O)(=O)c2ccc(C)cc2)cc1,0%,
COc1ccccc1N1CCN(Cc2ccc(OC)c3ccccc23)CC1,-3.99%,
Cc1ccc2nc(SCC(=O)Nc3cccc4ccccc34)nc(=O)n2c1,2.84%,
O=C(COC(=O)/C=C/c1cccc(Cl)c1)NCc1cccs1,,20 µM (active)
O=C(COC(=O)Cc1ccc([N+](=O)[O-])cc1)NC1CCCCCC1,6.3%,
O=C(CO/N=C/c1ccccc1O)NNC(=O)c1ccccc1Cl,,3.16 µM (active)
Cc1ccc(CN2CC(N3CCC(Cc4ccccc4)CC3)CS2(=O)=O)cc1 (stereo not drawn),8.85%,
CCn1nnc2cc(C(=O)Nc3ccc(C(=O)OC(C)C)cc3)ccc21,,11.2 µM (active)
CCN(CC)S(=O)(=O)c1ccc2c(c1)c(=O)c(C(=O)N1CCN(c3cccc(Cl)c3)CC1)cn2C,15.9%,
CCOC(=O)c1c(C)[nH]c(C)c1S(=O)(=O)NCC(=O)NCc1cccc(C)c1,-15.8%,
COc1ccc(N2CCN(S(=O)(=O)CCNC(=O)C(c3ccccc3)c3ccccc3)CC2)cc1,17.7%,
CC(C)CC(=O)NCC(c1ccc2c(c1)OCO2)N1CCN(c2ccc(F)cc2)CC1 (stereo not drawn),-8.52%,
NS(=O)(=O)c1ccc2nc(NC(=O)COc3ccccc3)sc2c1,24% [at 9.22 µM],
CC1CCCN(c2nc3c(S(=O)(=O)c4ccc(C(C)C)cc4)nnn3c3ccsc23)C1 (stereo not drawn),6.67%,
CSc1oc(-c2cccs2)nc1S(=O)(=O)c1ccc(Br)cc1,14.7%,
COC(=O)c1sc(=S)n(-c2ccc(Cl)cc2)c1C,,12.6 µM (active)
Oc1c(C(c2ccccc2Cl)N2CCOCC2)sc2nc(-c3ccco3)nn12 (stereo not drawn),3.8%,
CCOC(=O)c1ccccc1NC(=O)c1sc2nc(-c3ccc(F)cc3)cn2c1C,19.9%,
CCCn1c2ccccc2c2cnn(CC(=O)N3CCCC(C(=O)OCC)C3)c(=O)c21 (stereo not drawn),28%,
CCOCCCNC(=O)c1c(NC(=O)Cc2coc3c(C)c(C)ccc23)sc2c1CCC2,0%,
O=C(CC1Oc2ccccc2NC1=O)NCc1ccc(F)cc1 (stereo not drawn),-2.06%,
COc1ccc(-c2cc(C(F)(F)F)n3nc(-c4ccccc4)cc3n2)cc1OC,0%,
Cc1cc(NC(=O)c2cccc(Cl)c2)ccc1-c1cc2ccccc2oc1=O,0%,

SMILES,growth rescue (activation),Potency
CC(C)C1Cc2[nH][nH]c(=O)c2C(c2ccc(Cl)cc2)O1 (stereo not drawn),,20 µM (active)
Cc1cc(-c2ccc(C)c(S(=O)(=O)N3c4ccccc4CC3C)c2)on1 (stereo not drawn),-1.52%,
CC(C)(C)OC(=O)N1CCC(c2c(C(=O)N3CCc4ccccc4C3)cnn2-c2ccc(F)cc2)CC1,3.82%,
CCC(=O)N1c2ccccc2CC1C(=O)N1CCN(c2cccc(OC)c2)CC1 (stereo not drawn),0%,
Cc1cc2n(n1)C(c1cc(C(C)(C)C)c(O)cc1O)Nc1ccccc1-2 (stereo not drawn),0%,
CCCN(CCC)S(=O)(=O)c1ccc(C(=O)Nc2sc3c(c2C(=O)OC)CCN(CC)C3)cc1,-1.8%,
Nc1ccccc1Sc1ccc(C(F)(F)F)cc1[N+](=O)[O-],,11.2 µM (active)
CC1CN(C(=O)N2CCC(C(=O)NCc3cccs3)CC2)c2ccccc2O1 (stereo not drawn),26.7%,
COc1ccc(NC(=O)C2Cc3c(-c4ccc(Cl)cc4)ccnc3O2)cc1 (stereo not drawn),,14.1 µM (active)
CCOC(=O)c1ccc(NC(=O)c2c(NCc3cccc(OC)c3)sc3c2CCC3)cc1,8.24%,
Cc1cc(/C=N/NC(N)=O)c(C)n1C1CCCCC1,-16.5%,
Clc1ccc(CSc2nncn3c2cc2occc23)cc1,,25.1 µM (active)
Cc1cc(C)c(S(=O)(=O)N2CCOCC2)cc1C,-6.06%,
Cc1ccc(-c2nc3c(Cl)cc(C(F)(F)F)cn3c2Cc2cccc(Cl)c2)cc1,28.6%,
COc1cc(C(=O)NCCS(=O)(=O)N2CCN(c3ccccc3)CC2)cc(OC)c1OC,22.3%,
Cc1ccc(CCN2CC(C(=O)NCCc3ccccc3)CC2=O)cc1 (stereo not drawn),4.24%,
Cc1cccc(C(=O)Nc2ccc(-c3nc4ncccc4o3)cc2C)c1,15.3%,
C=CCNc1nc(Nc2ccc(Cl)cc2)nc(OC)n1,,35.5 µM (active)
CCOc1ccccc1NC(=O)CN1CCCN(Cc2cccc(Cl)c2)S1(=O)=O,24.2%,
Cn1c(=O)c(C(=O)Nc2ncccn2)c(O)c2ccccc21,-9.83%,
Cc1nnc(SCC(=O)NCc2ccccc2Cl)c2nn(-c3ccccc3)c(C)c12,5.44%,
COc1cccc(N2CCN(C(=O)CCCCCn3c(=O)[nH]c4ccccc4c3=O)CC2)c1,13%,
COC(C[C@@H]1O[C@@H]1C(=O)[C@H](C)OCc1ccccc1)OC,13%,
